Inconclusive results are not listed. Calls of active or inactive are those of the source. Unless noted, calls follow the shape of the dose curve; as a rule, active = well fitted curve in the direction sought with a large enough effect in the repeat runs; inconclusive = weak or mixed curves; inactive = no such curve, though single readings can be large; an effect the other way counts as inactive or inconclusive.
How the values were obtained:
[1] = qHTS assay to identify small molecule antagonists of the TGF-beta/Smad signaling pathway - cell viability counter screen (AID 1346824); also: nearly all actives have a fitted effect of over 50% in size
Method in brief: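 SBE-bla HEK 293T cells were plated overnight at 37 C, then given compounds in DMSO plus TGF-beta1 (added as 0.25 ng/mL solution) for 5 hr. After the bla read, CellTiter-Glo was added to the same wells and luminescence read after 30 min at room temperature.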

[2] = qHTS assay to identify small molecule agonists of the TGF-beta/Smad signaling pathway - cell viability counter screen (AID 1346829); also: top concentration of the series differs between compounds; nearly all actives have a fitted effect of over 45% in size
Method in brief: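 CellTiter-Glo luminescence readout; SBE-bla HEK 293T cells, overnight plating, compound 5 hr at 37 C/5% CO2, then bla substrate 2 hr RT, then CellTiter-Glo 30 min RT.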

[3] = qHTS assay to identify small molecule agonists of the TGF-beta/Smad signaling pathway (AID 1346859; active = well fitted activation curve with a large enough effect in the signal ratio in the repeat runs, not every such curve was filed as active; the % refers to the signal ratio; also: series mostly up to about 77 µM)
Method in brief: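 Each well held 4,000 SBE-bla HEK 293T cells incubated overnight before compound addition; 5 hr later the cleavable FRET substrate went on for 2 hr at room temperature, and fluorescence was read at two emissions.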

[4] = target: Thyrotropin-releasing hormone receptor (Homo sapiens) (UniProt P34981); experiment: qHTS assay to identify small molecule antagonists of the thyrotropin-releasing hormone receptor (TRHR) signaling pathway (AID 1346877; active = well fitted inhibition curve with a large enough effect in the repeat runs, not every such curve was filed as active; also: series mostly up to about 51 µM)
Method in brief: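 HEK293/TRHR cells, 18 h, 37 °C; Ca2+ dye 2 h; cpd 5 min RT; TRH 1 nM final; fluorescence read 3 min, 1 s intervals; 15 concs, triplicate.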

[5] = target: Thyrotropin-releasing hormone receptor (Homo sapiens) (UniProt P34981); experiment: qHTS assay to identify small molecule agonists of the thyrotropin-releasing hormone receptor (TRHR) signaling pathway (AID 1346891; calls by dose curve; also: series mostly up to about 58 µM)
Method in brief: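 Screening of agonists relied on calcium signalling in HEK293 cells expressing human TRHR: dye loading 2 h at 37 °C preceded compound addition and a 3-min fluorescence time course.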

[6] = Human pregnane X receptor (PXR) small molecule agonists, qHTS cell viability counter screen (AID 1346977); also: nearly all actives have a fitted effect of over 50% in size
Method in brief: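 Tox21 qHTS format; PXR-Luc HepG2, 2,000/well, charcoal-stripped FBS 5%. Cpd exposure 24hr. Read: CellTiter-Fluor fluorescence, multiplexed with luciferase.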

[7] = Caspase-3/7 induction in HepG2 cells by small molecules, qHTS assay (AID 1346978); also: nearly all actives have a fitted effect of over 15% in size
Method in brief: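 Wild-type HepG2 cells (2,000/well) were settled 5 h at 37 C, 5% CO2, then exposed to compounds in DMSO for 17 h. Caspase-3/7 activity was read by luminescence 30 min after adding Caspase-Glo 3/7 reagent at room temperature.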

[8] = Caspase-3/7 induction in CHO-K1 cells by small molecules, qHTS cell viability counter screen (AID 1346979); also: nearly all actives have a fitted effect of over 35% in size
Method in brief: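 CellTiter-Fluor viability check, qHTS format: wild-type CHO-K1, 16hr compound treatment, 1hr reagent incubation, fluorescence read.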

[9] = Caspase-3/7 induction in CHO-K1 cells by small molecules, qHTS assay (AID 1346980); also: nearly all actives have a fitted effect of over 15% in size
Method in brief: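 Wild-type cells were seeded at 1,500 per well and settled 5 hr at 37 C, 5% CO2, then exposed to DMSO-dissolved compounds for 17 hr. Caspase-Glo 3/7 reagent was added, and luminescence was read after 30min at room temperature.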

[10] = Caspase-3/7 induction in HepG2 cells by small molecules, qHTS cell viability counter screen (AID 1346981); also: series mostly up to about 92 µM; nearly all actives have a fitted effect of over 30% in size
Method in brief: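 Fluorescence read-out of live-cell protease activity (CellTiter-Fluor) after 1 hr with reagent. This was measured in the same wells as the caspase-3/7 luminescence, on HepG2 cells exposed to DMSO-dissolved compounds for 16 hr at 37 C.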

[11] = target: Nuclear receptor subfamily 1 group I member 2 (Homo sapiens) (UniProt O75469); experiment: Human pregnane X receptor (PXR) small molecule agonists, qHTS assay (AID 1346982); also: nearly all actives have a fitted effect of over 35% in size; also: potency is read from the fitted curve at half-maximal effect
Method in brief: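 HepG2 PXR-Luc reporter line, 5% charcoal-stripped FBS; 5 hr pre-incubation, compound (DMSO) 24 hr at 37 C/5% CO2; ONE-Glo 30 min RT; luminescence read-out.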

[12] = target: Nuclear receptor subfamily 1 group I member 2 (Rattus norvegicus) (UniProt Q9R1A7); experiment: Rat pregnane X receptor (rPXR) activation by small molecules, qHTS assay (AID 1346983); details: rPXR luciferase reporter cells, One-Glo luminescence, 24 h; stronger effect = higher value; also: nearly all actives have a fitted effect of over 20% in size
Method in brief: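 Cell-based rPXR luciferase reporter assay, 2,000 cells per well, rested 5hr at 37 C before compound addition in DMSO, then 24 hr at 37 C. One-Glo reagent was added and luminescence read after 30 min at room temperature.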

[13] = target: Nuclear receptor subfamily 1 group I member 2 (Homo sapiens) (UniProt O75469); experiment: CYP3A4 induction through human pregnane X receptor (PXR) by small molecules, qHTS assay (AID 1346984); also: nearly all actives have a fitted effect of over 40% in size
Method in brief: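 HepG2-derived DPX-2 line carrying PXR plus a CYP3A4-promoter luciferase reporter; cells plated 5 hr, compound-exposed 24 hr at 37C. CYP3A4 activity probed with 3uM (final) Luciferin-IPA for 3hr, then luciferase read after One-Glo.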

[14] = target: Cytochrome P450 2D6 (Homo sapiens) (UniProt P10635); experiment: Cytochrome P450 Family 2 Subfamily D Member 6 (CYP2D6) small molecule antagonists: luciferase reporter qHTS assay (AID 1671196); also: nearly all actives have a fitted effect of over 50% in size; also: potency is read from the fitted curve at half-maximal effect
Method in brief: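 Luminogenic proluciferin substrate, CYP2D6 enzyme; 10 min RT preincubation with compound, NADPH regeneration system added, 1 h RT. Stop/detection reagent, 20 min RT, luminescence read (RLU). Signal proportional to CYP activity.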

[15] = target: Cytochrome P450 2C9 (Homo sapiens) (UniProt P11712); experiment: Cytochrome P450 Family 2 Subfamily C Member 9 (CYP2C9) small molecule antagonists: luciferase reporter qHTS assay (AID 1671198); also: series mostly up to about 120 µM; nearly all actives have a fitted effect of over 50% in size
Method in brief: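 CYP2C9 activity was measured with a P450-Glo proluciferin substrate. Enzyme–substrate mix was held with compound for 10 min at room temperature, then NADPH regeneration solution was added for 1 h at 37C. Luciferin product was read as luminescence.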

[16] = target: Cytochrome P450 1A2 (Homo sapiens) (UniProt P05177); experiment: Cytochrome P450 Family 1 Subfamily A Member 2 (CYP1A2) small molecule antagonists: luciferase reporter qHTS assay (AID 1671199)
Method in brief: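 Luminescence readout (relative luminescence units) after luciferin detection reagent, 20 min RT. Preceded by 1 h room-temperature CYP1A2 reaction with NADPH regeneration solution following 10 min compound preincubation with enzyme and proluciferin substrate. Furafylline positive control.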

[17] = target: Voltage-gated inwardly rectifying potassium channel KCNH2 (Homo sapiens) (UniProt Q12809); experiment: Human Ether-a-go-go-Related Gene (hERG) channel small molecule antagonists: fluorescence cell-based qHTS assay (AID 1671200)
Method in brief: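 Kinetic two-minute fluorescence traces, sampled at 1 s, were collected following thallium stimulus of U2OS cells (1000 per well) that had been cultured overnight at 37 C and loaded with FluxOR II.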

[18] = target: Cytochrome P450 3A4 (Homo sapiens) (UniProt P08684); experiment: Cytochrome P450 Family 3 Subfamily A Member 4 (CYP3A4) small molecule antagonists: luciferase reporter qHTS assay (AID 1671201); also: nearly all actives have a fitted effect of over 50% in size; also: potency is read from the fitted curve at half-maximal effect
Method in brief: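 Proluciferin-to-luciferin conversion by CYP3A4, NADPH-regenerated, 1 h RT; luminescence read as RLU. Ketoconazole as control.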

[19] = target: Cytochrome P450 2C19 (Homo sapiens) (UniProt P33261); experiment: Cytochrome P450 Family 2 Subfamily C Member 19 (CYP2C19) small molecule antagonists: luciferase reporter qHTS assay (AID 1671197); also: nearly all actives have a fitted effect of over 65% in size; also: potency is read from the fitted curve at half-maximal effect
Method in brief: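 Enzyme-substrate mix with proluciferin substrate (P450-Glo CYP2C19 system) preincubated with compounds 10 min at room temperature; NADPH regeneration solution added, 37C for 1 h; detection reagent stops reaction, luminescence read after 20 min. Ketoconazole positive control.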
% is scaled to controls: 0 for no effect and ±100 for the full control effect.

Sequence of Cytochrome P450 2D6 (Homo sapiens) (P10635 whole entry, looked up): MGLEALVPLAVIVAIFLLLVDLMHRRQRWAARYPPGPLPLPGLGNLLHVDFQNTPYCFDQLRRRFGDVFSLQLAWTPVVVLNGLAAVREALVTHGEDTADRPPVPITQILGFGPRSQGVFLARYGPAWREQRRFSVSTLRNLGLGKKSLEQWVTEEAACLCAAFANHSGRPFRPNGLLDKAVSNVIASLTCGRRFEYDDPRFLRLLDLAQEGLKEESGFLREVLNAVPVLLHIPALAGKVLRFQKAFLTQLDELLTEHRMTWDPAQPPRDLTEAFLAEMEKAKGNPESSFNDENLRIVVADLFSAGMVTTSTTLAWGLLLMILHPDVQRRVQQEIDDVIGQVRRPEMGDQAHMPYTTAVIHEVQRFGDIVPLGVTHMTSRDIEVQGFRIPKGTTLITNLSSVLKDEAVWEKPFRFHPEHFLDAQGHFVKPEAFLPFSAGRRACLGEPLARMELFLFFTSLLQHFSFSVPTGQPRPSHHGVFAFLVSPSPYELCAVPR
Sequence of Cytochrome P450 2C19 (Homo sapiens) (P33261 whole entry, looked up): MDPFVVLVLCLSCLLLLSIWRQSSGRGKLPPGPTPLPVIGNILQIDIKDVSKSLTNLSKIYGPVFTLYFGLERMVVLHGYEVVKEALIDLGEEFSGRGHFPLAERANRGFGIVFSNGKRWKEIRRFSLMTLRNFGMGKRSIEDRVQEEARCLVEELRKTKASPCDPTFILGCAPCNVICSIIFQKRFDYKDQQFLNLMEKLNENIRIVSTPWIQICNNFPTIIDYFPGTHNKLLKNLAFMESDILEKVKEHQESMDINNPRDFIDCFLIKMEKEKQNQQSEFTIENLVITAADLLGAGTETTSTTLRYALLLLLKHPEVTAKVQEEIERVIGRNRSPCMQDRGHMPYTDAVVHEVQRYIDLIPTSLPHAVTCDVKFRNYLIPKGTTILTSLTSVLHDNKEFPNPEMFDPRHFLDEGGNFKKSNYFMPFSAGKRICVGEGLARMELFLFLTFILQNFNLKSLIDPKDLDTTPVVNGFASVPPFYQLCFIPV
Sequence of Thyrotropin-releasing hormone receptor (Homo sapiens) (P34981 whole entry, looked up): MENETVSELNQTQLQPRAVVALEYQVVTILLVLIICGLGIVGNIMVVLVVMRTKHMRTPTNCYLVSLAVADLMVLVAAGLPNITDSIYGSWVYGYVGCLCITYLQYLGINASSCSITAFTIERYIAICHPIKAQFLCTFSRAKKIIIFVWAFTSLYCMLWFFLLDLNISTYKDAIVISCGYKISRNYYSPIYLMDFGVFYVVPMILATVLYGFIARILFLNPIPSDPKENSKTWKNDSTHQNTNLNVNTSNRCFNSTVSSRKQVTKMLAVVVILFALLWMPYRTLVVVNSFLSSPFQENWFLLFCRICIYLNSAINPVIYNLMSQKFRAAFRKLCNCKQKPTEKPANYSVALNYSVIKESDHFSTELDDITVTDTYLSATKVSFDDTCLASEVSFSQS
Sequence of Cytochrome P450 3A4 (Homo sapiens) (P08684 whole entry, looked up): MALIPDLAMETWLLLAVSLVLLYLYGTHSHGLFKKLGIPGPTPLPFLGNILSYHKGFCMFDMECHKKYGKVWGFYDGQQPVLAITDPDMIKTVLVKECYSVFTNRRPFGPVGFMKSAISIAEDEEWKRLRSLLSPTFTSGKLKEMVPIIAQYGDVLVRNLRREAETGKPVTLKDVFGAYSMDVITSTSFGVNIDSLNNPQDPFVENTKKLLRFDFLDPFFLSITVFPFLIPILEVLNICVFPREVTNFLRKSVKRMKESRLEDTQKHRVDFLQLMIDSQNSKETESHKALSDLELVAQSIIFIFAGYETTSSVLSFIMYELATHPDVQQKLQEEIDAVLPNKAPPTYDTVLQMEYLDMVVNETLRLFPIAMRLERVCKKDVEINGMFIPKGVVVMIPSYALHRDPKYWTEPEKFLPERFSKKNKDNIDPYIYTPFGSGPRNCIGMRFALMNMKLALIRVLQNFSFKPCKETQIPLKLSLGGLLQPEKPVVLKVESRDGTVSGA
Sequence of Cytochrome P450 2C9 (Homo sapiens) (P11712 whole entry, looked up): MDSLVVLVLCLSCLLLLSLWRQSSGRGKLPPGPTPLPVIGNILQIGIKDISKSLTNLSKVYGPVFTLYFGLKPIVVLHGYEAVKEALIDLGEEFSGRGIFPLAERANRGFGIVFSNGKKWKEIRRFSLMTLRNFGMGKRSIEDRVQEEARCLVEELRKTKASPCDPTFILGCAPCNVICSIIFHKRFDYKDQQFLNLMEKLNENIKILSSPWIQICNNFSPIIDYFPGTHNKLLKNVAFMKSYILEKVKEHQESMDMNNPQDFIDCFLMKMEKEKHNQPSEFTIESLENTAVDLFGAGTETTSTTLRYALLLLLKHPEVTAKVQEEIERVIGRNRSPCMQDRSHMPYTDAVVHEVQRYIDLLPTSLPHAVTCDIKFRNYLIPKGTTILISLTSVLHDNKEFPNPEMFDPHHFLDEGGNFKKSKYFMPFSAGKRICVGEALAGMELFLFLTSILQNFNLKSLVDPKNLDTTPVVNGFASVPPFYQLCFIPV
Sequence of Cytochrome P450 1A2 (Homo sapiens) (P05177 whole entry, looked up): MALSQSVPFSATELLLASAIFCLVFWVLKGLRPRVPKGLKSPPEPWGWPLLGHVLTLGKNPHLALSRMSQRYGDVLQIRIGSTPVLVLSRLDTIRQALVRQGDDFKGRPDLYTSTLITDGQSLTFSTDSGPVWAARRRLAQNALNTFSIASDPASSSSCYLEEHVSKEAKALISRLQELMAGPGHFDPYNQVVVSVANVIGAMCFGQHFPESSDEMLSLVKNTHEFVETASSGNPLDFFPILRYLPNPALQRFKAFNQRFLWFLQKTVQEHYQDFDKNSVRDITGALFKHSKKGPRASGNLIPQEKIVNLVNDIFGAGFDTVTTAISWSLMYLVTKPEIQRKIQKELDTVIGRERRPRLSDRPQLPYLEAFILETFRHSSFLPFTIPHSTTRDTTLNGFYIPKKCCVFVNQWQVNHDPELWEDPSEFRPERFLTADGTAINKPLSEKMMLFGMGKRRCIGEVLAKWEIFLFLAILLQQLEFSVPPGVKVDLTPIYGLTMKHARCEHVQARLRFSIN
Sequence of Nuclear receptor subfamily 1 group I member 2 (Homo sapiens) (O75469 whole entry, looked up): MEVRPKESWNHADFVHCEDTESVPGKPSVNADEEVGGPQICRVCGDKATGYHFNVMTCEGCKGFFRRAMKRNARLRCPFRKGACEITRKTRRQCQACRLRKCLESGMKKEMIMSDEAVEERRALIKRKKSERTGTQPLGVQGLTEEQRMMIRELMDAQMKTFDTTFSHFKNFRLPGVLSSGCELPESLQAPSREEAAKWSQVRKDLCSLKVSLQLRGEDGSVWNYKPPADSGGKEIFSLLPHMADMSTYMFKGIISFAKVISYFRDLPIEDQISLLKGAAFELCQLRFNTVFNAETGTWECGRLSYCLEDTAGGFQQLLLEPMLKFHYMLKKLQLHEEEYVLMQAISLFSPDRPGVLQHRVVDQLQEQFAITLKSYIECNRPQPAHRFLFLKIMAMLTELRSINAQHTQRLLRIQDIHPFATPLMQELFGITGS
Sequence of Voltage-gated inwardly rectifying potassium channel KCNH2 (Homo sapiens) (Q12809 whole entry, looked up): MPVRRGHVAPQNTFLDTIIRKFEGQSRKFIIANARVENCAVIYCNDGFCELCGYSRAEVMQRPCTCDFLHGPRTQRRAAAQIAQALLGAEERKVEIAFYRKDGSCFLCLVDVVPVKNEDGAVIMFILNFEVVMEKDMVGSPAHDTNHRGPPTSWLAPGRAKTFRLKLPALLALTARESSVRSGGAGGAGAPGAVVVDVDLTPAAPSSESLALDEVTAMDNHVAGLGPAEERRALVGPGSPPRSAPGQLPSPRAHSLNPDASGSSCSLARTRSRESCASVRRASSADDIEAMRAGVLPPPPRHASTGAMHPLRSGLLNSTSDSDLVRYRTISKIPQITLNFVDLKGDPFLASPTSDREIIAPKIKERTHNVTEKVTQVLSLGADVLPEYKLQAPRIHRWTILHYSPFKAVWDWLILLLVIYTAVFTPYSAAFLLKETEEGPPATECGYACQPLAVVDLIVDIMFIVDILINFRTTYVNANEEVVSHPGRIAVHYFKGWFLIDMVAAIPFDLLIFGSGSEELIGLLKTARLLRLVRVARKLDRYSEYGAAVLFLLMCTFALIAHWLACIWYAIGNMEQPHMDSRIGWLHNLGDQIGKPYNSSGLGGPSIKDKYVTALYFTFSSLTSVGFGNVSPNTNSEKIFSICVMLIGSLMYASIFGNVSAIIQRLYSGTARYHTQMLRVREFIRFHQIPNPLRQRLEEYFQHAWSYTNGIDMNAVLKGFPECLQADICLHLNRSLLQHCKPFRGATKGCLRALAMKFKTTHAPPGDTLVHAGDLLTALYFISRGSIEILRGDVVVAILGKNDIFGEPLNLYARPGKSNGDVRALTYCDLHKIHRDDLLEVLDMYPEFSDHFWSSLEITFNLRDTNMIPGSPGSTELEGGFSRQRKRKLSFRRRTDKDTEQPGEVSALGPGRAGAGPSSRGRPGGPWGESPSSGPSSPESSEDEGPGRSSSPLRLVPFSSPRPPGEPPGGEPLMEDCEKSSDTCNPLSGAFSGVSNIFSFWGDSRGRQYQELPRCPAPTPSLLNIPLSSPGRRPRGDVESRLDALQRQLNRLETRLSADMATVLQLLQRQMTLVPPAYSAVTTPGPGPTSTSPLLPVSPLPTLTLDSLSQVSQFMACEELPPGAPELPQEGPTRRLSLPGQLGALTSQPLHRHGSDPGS
Sequence of Nuclear receptor subfamily 1 group I member 2 (Rattus norvegicus) (Q9R1A7 whole entry, looked up): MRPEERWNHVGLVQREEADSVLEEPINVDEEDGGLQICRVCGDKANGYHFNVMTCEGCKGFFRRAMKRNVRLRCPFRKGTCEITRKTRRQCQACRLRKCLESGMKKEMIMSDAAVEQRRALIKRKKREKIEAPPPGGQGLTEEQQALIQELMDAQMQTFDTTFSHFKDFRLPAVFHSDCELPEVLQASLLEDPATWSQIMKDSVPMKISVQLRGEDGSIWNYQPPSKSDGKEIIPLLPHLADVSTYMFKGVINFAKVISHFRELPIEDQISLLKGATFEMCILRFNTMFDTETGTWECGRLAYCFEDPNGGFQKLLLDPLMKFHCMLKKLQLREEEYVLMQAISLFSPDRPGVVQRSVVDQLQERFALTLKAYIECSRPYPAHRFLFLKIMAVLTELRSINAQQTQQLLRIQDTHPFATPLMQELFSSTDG

N#CCC(=O)NN
inactive: outcome [1] | outcome [2] | outcome [3] | outcome [4] | outcome [5] | outcome [6] | outcome [7] | Potency [8] | outcome [9] | outcome [10] | Potency [11] | max activation [12] -4.95% | Potency [13] | Potency [14] | Potency [15] | Potency [16] | Potency [17] | Potency [18]

Cn1c(=O)c2c(ncn2CCO)n(C)c1=O
inactive: outcome [1] | outcome [2] | outcome [3] | outcome [4] | outcome [5] | outcome [6] | outcome [7] | Potency [8] | outcome [9] | outcome [10] | Potency [11] | Potency [14] | Potency [15] | Potency [17] | Potency [18]

CC(C)CCOC(=O)c1ccccc1
inactive: outcome [1] | outcome [2] | outcome [3] | outcome [4] | outcome [5] | outcome [6] | outcome [7] | Potency [8] | outcome [9] | outcome [10] | Potency [11] | Potency [14] | Potency [15] | Potency [17] | Potency [18]

Nc1nnnn1-c1ccccc1
inactive: outcome [1] | outcome [2] | outcome [3] | outcome [4] | outcome [5] | outcome [6] | outcome [7] | Potency [8] | outcome [9] | outcome [10] | Potency [11] | Potency [14] | Potency [19] | Potency [15] | Potency [17] | Potency [18]

CCCCC1CCC(O)CC1 (configuration not stated)
inactive: outcome [1] | outcome [2] | outcome [3] | outcome [4] | outcome [5] | outcome [6] | outcome [7] | Potency [8] | outcome [9] | outcome [10] | Potency [11] | Potency [14] | Potency [15] | Potency [17] | Potency [18]

COC(=O)c1ccccc1C(=O)O
inactive: outcome [1] | outcome [2] | outcome [3] | outcome [4] | outcome [5] | outcome [6] | outcome [7] | Potency [8] | outcome [9] | outcome [10] | Potency [11] | Potency [14] | Potency [17] | Potency [18]

CC1OCCC1=O (configuration not stated)
inactive: outcome [1] | outcome [2] | outcome [3] | outcome [4] | outcome [5] | outcome [6] | outcome [7] | Potency [8] | outcome [9] | outcome [10] | Potency [11] | Potency [19] | Potency [15] | Potency [16] | Potency [17] | Potency [18]

CCC[C@@H]1C[C@@H](C(=O)N[C@@H]([C@H]2O[C@H](SC)[C@H](O)[C@@H](O)[C@H]2O)[C@@H](C)O)N(C)C1
inactive: outcome [1] | outcome [2] | outcome [3] | outcome [4] | outcome [5] | outcome [6] | outcome [7] | Potency [8] | outcome [9] | outcome [10] | Potency [11] | max activation [12] 0.287% | Potency [13] | Potency [19] | Potency [15] | Potency [16] | Potency [17] | Potency [18]

CC(C)[C@H]1CC[C@H](C)C[C@@H]1O
inactive: outcome [1] | outcome [2] | outcome [3] | outcome [4] | outcome [5] | outcome [6] | outcome [7] | Potency [8] | outcome [9] | outcome [10] | Potency [14] | Potency [15] | Potency [16] | Potency [18]
active: Potency [11] 55.4 µM

O=C(CCCl)NCCc1ccccc1
inactive: outcome [1] | outcome [2] | outcome [3] | outcome [4] | outcome [5] | outcome [6] | outcome [7] | Potency [8] | outcome [9] | outcome [10] | Potency [11] | Potency [19] | Potency [15] | Potency [16] | Potency [17] | Potency [18]

CCCSSCCC
inactive: outcome [1] | outcome [2] | outcome [3] | outcome [4] | outcome [5] | outcome [6] | outcome [7] | Potency [8] | outcome [9] | outcome [10] | Potency [11] | Potency [19] | Potency [15] | Potency [17] | Potency [18]

C=CC(=O)OCC1CCCO1 (configuration not stated)
inactive: outcome [1] | outcome [2] | outcome [3] | outcome [4] | outcome [5] | outcome [6] | outcome [7] | Potency [8] | outcome [9] | outcome [10] | Potency [11] | Potency [14] | Potency [19] | Potency [17] | Potency [18]

COCCc1ccccn1
inactive: outcome [1] | outcome [2] | outcome [3] | outcome [4] | outcome [5] | outcome [6] | outcome [7] | Potency [8] | outcome [9] | outcome [10] | Potency [11] | Potency [14] | Potency [18]

Cc1ccc(C)c([N+](=O)[O-])c1
inactive: outcome [1] | outcome [2] | outcome [3] | outcome [4] | outcome [5] | outcome [6] | outcome [7] | Potency [8] | outcome [9] | outcome [10] | Potency [11] | Potency [14] | Potency [19] | Potency [15] | Potency [16] | Potency [18]

CC(=O)OC1CCCCC1C(C)(C)C (configuration not stated)
inactive: outcome [1] | outcome [2] | outcome [3] | outcome [4] | outcome [5] | outcome [6] | outcome [7] | Potency [8] | outcome [9] | outcome [10] | Potency [11] | Potency [14] | Potency [19] | Potency [15] | Potency [16] | Potency [17] | Potency [18]

Cc1ccc(C(C)NC(=O)[C@@H](NC(=O)OC(C)C)C(C)C)cc1 (some centres not stated)
active: Potency [11] 21.6 µM | Potency [14] 35.5 µM | Potency [19] 56.2 µM | Potency [18] 3.55 µM
inactive: outcome [1] | outcome [2] | outcome [3] | outcome [4] | outcome [5] | outcome [6] | outcome [7] | Potency [8] | outcome [9] | outcome [10] | Potency [17]

COC(=O)CCCCC(CCSS/C(CCO)=C(\C)N(C=O)Cc1cnc(C)nc1N)SC(C)=O (configuration not stated)
inactive: outcome [1] | outcome [2] | outcome [3] | outcome [4] | outcome [5] | outcome [6] | outcome [7] | Potency [8] | outcome [9] | outcome [10] | Potency [11] | Potency [14] | Potency [16]
